“And” between values parts separate entries of the source, which are not always exact repeats. Equal values may be shown once. About 3,700 (1%) of roughly 360,000 compounds were called active. For the sample, actives were picked, then their nearest neighbours and some compounds at random. Unmarked numbers belong to inactive results. No stated cut-off is given here; in the data, active means activation above about 30%; inactive means the rest.
target: D(1A) dopamine receptor (Homo sapiens) (UniProt P21728); assay: Allosteric Agonists of the Human D1 Dopamine Receptor: qHTS; details: HEK293 T-REx D1 cells, calcium flux, agonist mode; at 2 µM; hits give high values; further: 0% is about no effect
Sequence (P21728 whole entry, looked up): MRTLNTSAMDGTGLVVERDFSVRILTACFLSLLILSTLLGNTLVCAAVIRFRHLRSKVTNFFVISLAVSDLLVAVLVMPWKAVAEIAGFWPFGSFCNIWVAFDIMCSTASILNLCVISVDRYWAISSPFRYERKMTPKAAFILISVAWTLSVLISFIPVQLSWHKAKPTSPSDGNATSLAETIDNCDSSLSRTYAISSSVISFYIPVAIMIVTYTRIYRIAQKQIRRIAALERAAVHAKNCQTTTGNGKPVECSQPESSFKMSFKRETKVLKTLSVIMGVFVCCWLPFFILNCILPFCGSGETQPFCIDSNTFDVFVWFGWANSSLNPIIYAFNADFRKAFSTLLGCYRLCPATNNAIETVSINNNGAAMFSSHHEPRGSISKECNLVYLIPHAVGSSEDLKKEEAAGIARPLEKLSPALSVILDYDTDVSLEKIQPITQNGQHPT
Method in brief: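 Agonism was scored from calcium flux recorded over 180 s (1 read/s) after pintool compound addition, following a 10-cycle baseline. Cells were inducible force-coupled HEK293 TREx D1, plated overnight at 30 C and loaded with no-wash calcium dye.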

Compound	activation
Cc1ccc2nc(N3CCN(c4cccc(Cl)c4)CC3)c3nnnn3c2c1	0.249%
Cc1ccc(Cl)cc1N1CCN(C(=O)c2cn(C)c3ccc(S(=O)(=O)N(C)C4CCCCC4)cc3c2=O)CC1	3.27%
CCCCCCCCCCOC(=O)Cn1c(COc2cccc(OC)c2)[n+](C)c2ccccc21	116% (active)
COc1cc(Br)cc2cc(S(=O)(=O)c3ccccc3)c(=O)oc12	2.11%
CC(=O)n1c(C=Nc2ccccc2)c(O)c2ccccc21	52.3% (active)
O=C(CN1C(=O)/C(=C/c2ccccc2F)Sc2ccccc21)NCc1cccnc1	4.38%
CCc1nc2ccc(C(=O)N3CCN(c4cc(Cl)ccc4C)CC3)cc2nc1CC	5.95%
CCCCCOc1ccc(CSC2=NCCN2)cc1[N+](=O)[O-]	42.9% (active)
COc1ccc(CN2CCN(Cc3ccc(OC)c(OC)c3OC)CC2)cc1	1.73%
O=C(NC1CCCC1)c1cc(-c2ccccc2)on1	0.117%
N#CN1CCC(NC(=O)c2ccc(F)cc2)CC1	3.29%
CCOc1ccc(CNC(=O)C2CCCN(S(=O)(=O)N(CC)c3ccc(OCC)cc3)C2)cc1 (stereo not given)	-0.432%
CCOC(=O)c1oc2ccc(S(=O)(=O)n3nc(-c4ccccc4OC)cc3N)cc2c1C	4.93%
Cc1ccc(C)c(N2CCN(Cc3nnc(-c4ccccc4)o3)CC2)c1	6.92%
CCc1ccccc1NC(=O)Cn1c(=O)n(CC2CCC(C(=O)NCCc3ccccc3)CC2)c(=O)c2ccccc21 (stereo not given)	-1.58%
Cc1ccccc1NC(=O)Cn1c(=O)n(CC2CCC(C(=O)NCCc3ccccc3)CC2)c(=O)c2ccccc21 (stereo not given)	0.988%
CCOC(=O)NN1C(=O)c2ccccc2NC1c1ccccc1O (stereo not given)	0.398%
CCOc1ccccc1CNC(=O)C1CCCN(S(=O)(=O)c2ccc3c(ccn3C)c2)C1 (stereo not given)	4.08%
O=C(NCCCCc1ccccc1)C1CC(c2ccc([N+](=O)[O-])cc2)=NO1 (stereo not given)	7.04%
CCCc1cc(=O)n2[nH]c(NCc3ccc(CC)cc3)nc2n1	1.79%
Nc1nonc1-n1nnc(C(=O)N/N=C/c2ccc(Cl)cc2)c1-c1ccc2c(c1)OCO2	94.3% (active)
CCOC(=O)N1CCc2c(sc3c2c(=O)n(Cc2ccccc2)c(=O)n3CC(=O)Nc2cccc(C)c2)C1	47.3% (active)
COc1cccc(C(=O)Nc2ccc(-c3cc(C(F)(F)F)nn3-c3ccccc3)cc2)c1	2.16%
Cc1ccc(N2CC(NC(=O)Cc3cccs3)CC2=O)cc1 (stereo not given)	-0.478%
Cc1cccc(N2CCN(S(=O)(=O)c3ccc4[nH]c5c(c4c3)CCCCC5)CC2)c1C	2.57%

Compound	activation
COc1cccc(CNc2nccn(-c3ccc(OC)c(OC)c3)c2=O)c1	1.78%
Cc1ccc(CN2CCC(n3nccc3NC(=O)CCCc3ccccc3)CC2)o1	1.76%
CCc1nc2cccnc2n1-c1ccc(CC(=O)Nc2c(C)cccc2C)cc1	1.78%
Cc1ccccc1OCc1ccc(-c2nc(C#N)c(N3CCCCC3)o2)o1	1.07%
Cc1ccc(Cl)cc1N(C)C(=O)Cn1nc(Cc2cccnc2)c2ccccc2c1=O	3.19%
COc1ccc(/C=C(\C#N)C(=O)ONC2=NCCCCC2)cc1	4.53%
C#CC(C)(CC)NC(=O)Cn1nnc(-c2ccc(OCc3c(F)cccc3Cl)cc2)n1 (stereo not given)	3.62%
Cc1ccc(S(=O)(=O)c2c(Nc3cccc(Cl)c3)sc(C(=O)c3ccc4c(c3)OCO4)c2N)cc1	61.9% (active)
COc1ccc(Cl)cc1S(=O)(=O)N1CCC(O)(c2ccc(Cl)cc2)CC1	4.61%
Cc1cc2n(n1)C(c1cc(C(C)(C)C)c(O)cc1O)Nc1ccccc1-2 (stereo not given)	38.8% (active)
CCc1ccccc1NC(=O)c1cc(-c2ccc3c(c2)OCO3)on1	1.41% and 1.39%
CN1C(=O)c2cccc3c(N)ccc(c23)C1=O	219% (active)
CC(C)c1ccc(NC(=O)Cn2c3ncccc3c(=O)n2-c2ccccc2)cc1	2.49%
CC(C)c1ccc(OCC(O)CN2CCN(c3ccccn3)CC2)cc1 (stereo not given)	2.28%
COc1ccc(S(=O)(=O)NCc2cccn2Cc2cccc(C)c2)cc1Cl	33.8% (active)
Cc1noc2ncnc(NCc3ccccc3Cl)c12	21.4%
CCOc1ccc(N(Cc2ccccc2)C(=O)c2nc(S(C)(=O)=O)ncc2Cl)cc1	1.14%
CCC(=O)N1CCc2cc(S(=O)(=O)NC(Cc3ccccc3)C(=O)NCc3ccccc3)ccc21 (stereo not given)	0.429%
O=C(Nc1ccc2c(c1)OCO2)c1cc(-c2cccc(Cl)c2)on1	-1.41%
Cc1onc(-c2ccccc2)c1C(=O)NNC(=S)NC(=O)c1ccc(F)cc1	61.1% (active)
O=C(NCc1ccccc1)c1cc(-c2cccc(Cl)c2)on1	3.77%
CNCC[C@H](Oc1ccc(C(F)(F)F)cc1)c1ccccc1	111% (active)
COc1ccc(-c2nc3ccccc3s2)cc1NC(=O)COc1ccccc1C	-0.142%
Cc1ccc(-c2nn(CCC(=O)Nc3ccc(Cl)c(Cl)c3)c(=O)c3ccccc23)cc1	0.86%
CCOc1ccccc1CNC(=O)c1cnc2c(-c3ccc(OCC)c(OCC)c3)c(C)nn2c1C	1.83%

Reference: PubChem BioAssay AID504660 (National Center for Advancing Translational Sciences (NCATS), 2011)
